Vaccinia Venus = inhibitors of vaccinia virus (Venus reporter); Vaccinia virus Venus reporter expression, fluorescence; Potency, µM (series often up to 36.5 µM), inactives show at the highest dose activity change, negative = inhibition, usual class: inhibitors; actives 0.46% (n = 330,000); calls by dose curve; tested in A549 cells; also: potency is read from the fitted curve at half-maximal effect; nearly all actives have a fitted effect of over 30% in size
HCMV antiviral = blocks human cytomegalovirus replication. actives 4.5% (n = 410,000). activity change, negative = inhibition, % at 57.5 µM. HFF cells, HCMV-luciferase reporter, 72 h; stronger effect = lower value; in the data active = activity change below about -60%; inconclusive = no clear call, values can overlap the other calls; inactive = above about -39%
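Inhibition of viral replication was scored as loss of reporter luminescence in HFFs infected with HCMV-luciferase (MOI 1 PFU/cell) for 72 h; compounds tested at 2 doses, normalized to buffer and Salinomycin controls.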
LASV entry inh = Lassa virus entry inhibition | Lassa virus pseudotype entry inhibition, cell reporter | Potency, µM (titrated, usually from 37.9 µM), for inactives: at the top dose activity change, negative = inhibition, hits mostly inhibitors | actives 1.2% (n = 300,000); calls by dose curve; tested in HEK293 cells; also: potency is read from the fitted curve at half-maximal effect; nearly all actives have a fitted effect of over 50% in size
MARV entry inh = Marburg virus entry inhibition. actives 1.8% (n = 300,000). Marburg virus pseudotyped entry inhibition, cell reporter. AID 540276. Potency, µM (top dose mostly 37.8 µM), without a hit: at the top dose activity change, negative = inhibition, actives largely listed as inhibitors; calls by dose curve; tested in HEK293 cells; also: potency is read from the fitted curve at half-maximal effect
Vaccinia mCherry = inhibitors of vaccinia virus infection (mCherry reporter signal); Vaccinia virus mCherry reporter infection, fluorescence; Potency, µM (top dose mostly 36.5 µM), for inactives: at the highest dose activity change, negative = inhibition, hits mostly inhibitors; actives 0.63% (n = 310,000); AID 720579; calls by dose curve; tested in A549 cells; also: potency is read from the fitted curve at half-maximal effect; nearly all actives have a fitted effect of over 35% in size
FMDV inh = blocks foot and mouth disease virus; FMDV antiviral cell-based qHTS; Potency, µM (doses to about 57.9 µM), inactives show at the highest dose activity change, negative = inhibition, hits mostly inhibitors; actives 1.2% (n = 410,000); calls by dose curve; tested in HEK293T cells; also: read-out not given here; potency is read from the fitted curve at half-maximal effect; nearly all actives have a fitted effect of over 45% in size
Starred values were filed as active, the others as inactive; i = inactive; ? = inconclusive; . = not tested or not shown; ! = not confirmed by another sample; [ ] = another dose, or the depositor's remark. Sampled rows, rich in hits. Any-hit rate of the full collection: about 6.5%. % is scaled to controls: 0 for no effect and ±100 for the full control effect.

SMILES | Vaccinia Venus | HCMV antiviral | LASV entry inh | MARV entry inh | Vaccinia mCherry | FMDV inh
O=C(Cn1cc(C(F)(F)F)ccc1=O)N/N=C/c1ccc(F)cc1 | -1.9% | -0.1 | 1.4% | 7.5%[46.1 µM] | 1.7% | 13.4%
c1ccc2c(c1)sc[n+]2CCC1CCCCC1 | -5.9% | . | . | . | -7.2% | .
CCn1c(=O)c2sccc2n2c(CCCC(=O)NCc3cccnc3)nnc12 | . | 6.5 | . | . | . | -2.2%
O=C(N/N=C1\C[C@@H](O)[C@@H](O)[C@@H]2[C@@H]3C(=O)N(C[C@@H]4CCCO4)C(=O)[C@@H]3CC[C@@H]12)OCc1ccccc1 | . | . | . | -4.7%[14.2 µM] | . | .
Cc1ccc(/C=N/n2c(-c3ccccc3)n[nH]c2=S)cc1 | . | -21.1 | . | . | . | -13.8%
O=C(NCCCN1CCN(Cc2ccccc2)CC1)C1CCN(c2nnc(-n3cccc3)s2)CC1 | -24.9% | ? | -21.7% | ? | . | ?
O=C(CN(c1ccccc1Cl)S(=O)(=O)c1ccccc1)N/N=C/c1ccccc1C(=O)O | -15.0% | -63.2* | 0.1% | 1.4%[46.1 µM] | -5.9% | 7.1%
O=S(=O)(c1ccc(Cl)cc1)c1cnc2ccccc2n1 | -3.8% | -31.7 | ? | -61.1%[46.1 µM] | -9.2% | 25.1µM*
COc1ccccc1NC(=O)c1ccc(S(=O)(=O)N(C)c2ccccc2OC)cc1 | . | 27.4 | . | . | . | ?
COc1ccc(-c2cc(=O)c3cc(OC)ccc3o2)cc1 | -4.2% | 9.2 | . | . | -1.5% | 34.2%
COc1ccc(/C=N/NC(=O)CCOc2ccccc2C)cc1OC | -10.0% | -79.0* | -8.2% | ? | -16.7% | -10.1%
Cc1cc(C)cc(C(=O)NCCc2csc(-c3ccc(C(F)(F)F)cc3)n2)c1 | -6.9% | 17.9 | -17.4%[46.1 µM] | . | -13.3% | -23.4%
Nc1ccc2c(c1)oc1ccccc12 | -13.3% | 113.5 | ? | ? | -4.8% | 41.5%
CCC1CCCCN1CCCNC(=O)c1cn(CC)c2ccc(S(=O)(=O)N(C)C3CCCCC3)cc2c1=O (centres undefined) | -8.8% | -69.1*! | 27.5%[46.1 µM] | -17.0%[46.1 µM] | -15.7% | 9.3%
C[C@H]1[C@@H](NS(=O)(=O)c2ccccc2)CC[C@@]23CCCN2C(=O)CCC[C@@H]13 | . | -15.6 | . | . | . | .
COc1ccc(NC(=S)N2CCN(S(=O)(=O)c3ccc(C)cc3)CC2)cc1 | -10.6% | -60.6* | 5.1% | 8.6% | -10.4% | 53.0%
O=C(Nc1nnc(-c2ccncc2)o1)c1ccc2ccccc2c1 | -7.2% | -94.5* | -23.5%[46.1 µM] | 8.7%[46.1 µM] | -25.2% | -5.5%
Cc1ccc(C(=O)N/C(=C\c2ccc(-c3ccc(Br)cc3)o2)C(=O)NCCCN(C)C)cc1 | . | -100.6* | . | . | . | ?
CC(C)c1ccc(CN(C(=O)C2COc3ccccc3O2)C2CCS(=O)(=O)C2)cc1 (centres undefined) | . | -93.7* | -15.6% | ? | . | -25.6%
Cc1ccc(N(Cc2cc(=O)[nH]c3ccccc23)C(=O)CCl)c(C)c1 | ? | -97.4* | ? | ? | ? | 35.5µM*
Cc1c(C(=O)NC2CCN(Cc3ccccc3)C2)oc2c(Cl)cccc12 (centres undefined) | -9.8% | -29.8 | 10µM* | ? | ? | -28.5%
O=C(NCc1ccco1)c1ccc(COc2ccccc2Cl)cc1 | ? | -27.5 | -19.0% | -2.9% | . | -12.8%
COCC1CCN(Cc2c(C(=O)N3CCc4ccccc4C3)nc3ccc(Cl)cn23)C1 (centres undefined) | . | 34.8 | . | . | . | -14.0%
CCCn1c(=O)c2sccc2n2c(CCCC(=O)NC3CCN(Cc4ccccc4)CC3)nnc12 | . | 0.0 | . | . | . | -8.6%
Cn1c(-c2cccc(C(F)(F)F)c2)cc2cnc(Nc3ccc(F)cc3)cc21 | . | -5.9 | . | . | . | .
SMILES | Vaccinia Venus | HCMV antiviral | LASV entry inh | MARV entry inh | Vaccinia mCherry | FMDV inh
CC1CCN(c2ccc(NC(=O)c3ccc([N+](=O)[O-])o3)cc2)CC1 | 10µM* | -97.5* | ? | ? | 11.2µM* | -14.5%
COc1ccc(C(=O)c2sc(Nc3ccccc3)nc2N)cc1 | ? | -61.1*! | ? | . | i | 50.7%
COC(=O)CCc1c(C)[nH]c(C(=O)OCc2ccccc2)c1C | -6.7% | -0.4 | 7.08µM* | -12.8% | -17.4% | 26.8%
CN1C(=O)NC(=O)/C(=C\C=C\c2ccccc2[N+](=O)[O-])C1=O | -7.0% | -99.0* | ? | ? | -26.1% | ?
O=C(O)c1cccc(NC2=C(Cl)C(=O)c3ccccc3C2=O)c1 | . | -99.6* | . | . | . | ?
C#Cc1ccc(NC(=O)C2(C)CCN2C(=O)Cc2ccc(C(C)C)cc2)cc1 (centres undefined) | -18.6% | -81.5* | . | . | 13.3% | ?
O=C(NC(=S)N1CCN(c2ccccn2)CC1)c1ccccc1 | -8.5% | -19.7 | 0.9% | 0.0% | -16.3% | -21.9%
COc1ccc(-n2c(-c3ccc(Br)cc3)nc(=S)c3c2CCCC3)cc1 | -0.6% | -25.0 | 27.1% | -1.4% | -6.7% | -25.6%

High-throughput results from PubChem BioAssay.
